This is an account of results in the supplement of paper PMC10849652.

Targets with a hit are over-represented here; the source holds about 8,800 in all. About 0.5% of all pairs of compound and target were hits. Values without a mark were called inactive.

Test in all cases: log2 fold change, soluble protein after heating vs DMSO (PISA); higher = thermal stabilisation; K562 lysate, 10 uM; active = over 0.2 and 3.5 SD of the protein, either way, in both replicates (recomputed)
Compound in one assay: C#Cc1cccc(Nc2ncnc3cc(OCCOC)c(OCCOC)cc23)c1 [erlotinib]
Summed up: (§1)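 Pellets of K562 cells were dounce-homogenised in PBS pH 7.4 with 1 mM MgCl2, and the crude extract was held at 1 mg/mL protein for a 30 min treatment with 10 μM compound. Aliquots were heated for 3 min over 48°C-58°C and pooled before NP-40 was added to 0.5% at 4°C. The supernatant from 21,000xg for 90 min was quantified by TMTpro 16plex LC-MS/MS with channel sums equalised. Values are reported from duplicates as log-two fold change in thermal stability relative to solvent controls.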

Compound in assay [1]: C/C(=N\NC(=O)C1=CC(=CC=C1)S(=O)(=O)N2CCOCC2)/C3=C(C=CC(=C3)Cl)O
Summed up:
as §1

Compound in assay [2]: C1=CC(=CC=C1C2=NC3=C(N2)C=C(C=C3)C(=O)N)OC4=CC=C(C=C4)Cl
Summed up:
as §1

Compound in assay [3]: C1=CC2=C(C=CC(=C2)/C=C\3/C(=O)NC(=NCC4=CC=CS4)S3)N=C1
A digest of the protocol:
as §1

Compound in assay [4]: C1=CC2=NC=CN=C2C=C1/C=C/3\C(=O)NC(=O)S3
A digest of the protocol: as §1

Compound in assay [5]: C1=CC=C(C=C1)C2=NC(=C(N2)C3=CC=NC=C3)C4=CC(=C(C=C4)Cl)O
A digest of the protocol:
as §1

Compound in assay [6]: C1=CC=C2C(=C1)C3=NNC4=CC=CC(=C43)C2=O
A digest of the protocol:
as §1

Compound in assay [7]: C1CCN(C1)C(=O)NC2=CC=CC(=C2)NC3=NC=C(C(=N3)NCCC4=CN=CN4)Br
A digest of the protocol: as §1

Compound in assay [8]: C1CN(CCC1(CC2=CC=C(C=C2)Cl)N)C3=NC=NC4=C3C=CN4
A digest of the protocol: as §1

Compound in a further assay: C1COCCN1CCN2C3=CC=CC=C3N=C2NC(=O)C4=CC(=CC=C4)[N+](=O)[O-] [IRAK-1-4 Inhibitor I]
Summed up:
as §1

UniProt Q16563, sequence (Q16563 whole entry, looked up): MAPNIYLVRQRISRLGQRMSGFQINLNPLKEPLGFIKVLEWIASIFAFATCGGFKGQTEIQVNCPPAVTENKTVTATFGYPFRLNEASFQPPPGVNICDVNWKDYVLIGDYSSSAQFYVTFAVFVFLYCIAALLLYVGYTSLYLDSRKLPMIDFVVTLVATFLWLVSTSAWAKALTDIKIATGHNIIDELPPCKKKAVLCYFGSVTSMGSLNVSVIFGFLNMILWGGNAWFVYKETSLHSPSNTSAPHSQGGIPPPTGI
UniProt Q13148, sequence (Q13148 whole entry, looked up): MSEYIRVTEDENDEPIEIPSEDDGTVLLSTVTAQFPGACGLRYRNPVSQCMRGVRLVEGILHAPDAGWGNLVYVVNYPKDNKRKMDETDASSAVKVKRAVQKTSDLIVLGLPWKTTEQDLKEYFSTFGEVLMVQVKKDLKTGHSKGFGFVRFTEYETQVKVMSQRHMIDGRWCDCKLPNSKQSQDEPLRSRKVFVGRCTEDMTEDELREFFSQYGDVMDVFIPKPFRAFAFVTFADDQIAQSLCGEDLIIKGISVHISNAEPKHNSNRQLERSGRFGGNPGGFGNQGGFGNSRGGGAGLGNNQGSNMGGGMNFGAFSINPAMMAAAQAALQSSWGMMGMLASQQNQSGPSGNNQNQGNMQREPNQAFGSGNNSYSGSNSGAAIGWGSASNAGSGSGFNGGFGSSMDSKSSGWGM
UniProt Q86XK3, sequence (Q86XK3 whole entry, looked up): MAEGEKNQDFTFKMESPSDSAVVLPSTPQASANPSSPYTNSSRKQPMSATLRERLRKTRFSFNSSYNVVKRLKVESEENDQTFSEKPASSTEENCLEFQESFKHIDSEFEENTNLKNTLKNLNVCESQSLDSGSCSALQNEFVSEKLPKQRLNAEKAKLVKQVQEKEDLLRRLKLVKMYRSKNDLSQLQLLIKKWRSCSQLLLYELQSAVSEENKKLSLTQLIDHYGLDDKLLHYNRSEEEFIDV
UniProt Q8WUM9, sequence (Q8WUM9 whole entry, looked up): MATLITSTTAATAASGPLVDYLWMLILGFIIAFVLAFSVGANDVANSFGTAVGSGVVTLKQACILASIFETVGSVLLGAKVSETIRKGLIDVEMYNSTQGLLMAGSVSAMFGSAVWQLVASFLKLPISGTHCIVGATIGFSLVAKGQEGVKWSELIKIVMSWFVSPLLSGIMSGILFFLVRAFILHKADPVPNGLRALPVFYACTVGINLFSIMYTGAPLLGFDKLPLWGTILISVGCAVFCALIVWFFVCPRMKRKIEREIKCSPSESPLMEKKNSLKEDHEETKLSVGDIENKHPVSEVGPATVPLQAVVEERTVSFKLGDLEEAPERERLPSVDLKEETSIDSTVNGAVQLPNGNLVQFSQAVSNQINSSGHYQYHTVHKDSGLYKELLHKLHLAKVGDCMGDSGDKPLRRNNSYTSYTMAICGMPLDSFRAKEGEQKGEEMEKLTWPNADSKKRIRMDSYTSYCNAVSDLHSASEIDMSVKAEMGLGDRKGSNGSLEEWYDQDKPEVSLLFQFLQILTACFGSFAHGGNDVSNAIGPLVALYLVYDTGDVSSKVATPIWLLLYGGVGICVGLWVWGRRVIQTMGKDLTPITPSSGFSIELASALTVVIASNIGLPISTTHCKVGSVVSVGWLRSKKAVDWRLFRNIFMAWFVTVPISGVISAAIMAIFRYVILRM
UniProt Q9NTJ3, sequence (Q9NTJ3 whole entry, looked up): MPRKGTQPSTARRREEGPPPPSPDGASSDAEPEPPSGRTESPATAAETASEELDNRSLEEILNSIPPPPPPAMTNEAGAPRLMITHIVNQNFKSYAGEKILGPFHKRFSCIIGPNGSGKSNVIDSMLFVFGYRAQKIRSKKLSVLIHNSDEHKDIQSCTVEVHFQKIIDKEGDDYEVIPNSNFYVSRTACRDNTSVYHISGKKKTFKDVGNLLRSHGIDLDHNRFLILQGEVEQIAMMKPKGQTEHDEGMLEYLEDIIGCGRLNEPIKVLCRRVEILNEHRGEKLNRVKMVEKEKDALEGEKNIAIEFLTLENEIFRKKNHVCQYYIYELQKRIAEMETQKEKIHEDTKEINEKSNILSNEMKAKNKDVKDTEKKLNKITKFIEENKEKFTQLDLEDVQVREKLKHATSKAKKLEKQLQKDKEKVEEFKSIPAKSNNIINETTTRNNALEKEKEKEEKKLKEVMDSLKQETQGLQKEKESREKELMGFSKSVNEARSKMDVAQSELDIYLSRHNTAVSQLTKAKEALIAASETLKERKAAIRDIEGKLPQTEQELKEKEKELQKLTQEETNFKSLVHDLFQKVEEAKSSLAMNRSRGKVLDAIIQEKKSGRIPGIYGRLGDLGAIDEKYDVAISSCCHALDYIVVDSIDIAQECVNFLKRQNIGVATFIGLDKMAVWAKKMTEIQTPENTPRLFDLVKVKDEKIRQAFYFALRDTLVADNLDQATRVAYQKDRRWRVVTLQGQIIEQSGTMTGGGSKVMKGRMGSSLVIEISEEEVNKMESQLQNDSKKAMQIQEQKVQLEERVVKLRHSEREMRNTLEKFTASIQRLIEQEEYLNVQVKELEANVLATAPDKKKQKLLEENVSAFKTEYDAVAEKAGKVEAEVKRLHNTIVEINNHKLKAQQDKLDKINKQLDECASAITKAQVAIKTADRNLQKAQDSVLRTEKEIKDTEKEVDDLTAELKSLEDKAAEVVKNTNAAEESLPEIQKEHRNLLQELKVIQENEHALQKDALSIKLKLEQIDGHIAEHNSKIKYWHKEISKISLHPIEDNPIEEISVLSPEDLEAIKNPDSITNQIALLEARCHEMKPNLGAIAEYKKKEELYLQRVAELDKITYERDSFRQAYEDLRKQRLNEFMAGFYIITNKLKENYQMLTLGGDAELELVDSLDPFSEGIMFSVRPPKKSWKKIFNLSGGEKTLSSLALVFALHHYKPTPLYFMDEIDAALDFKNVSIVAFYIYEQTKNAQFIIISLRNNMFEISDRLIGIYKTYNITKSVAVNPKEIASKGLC
UniProt P35711, sequence (P35711 whole entry, looked up): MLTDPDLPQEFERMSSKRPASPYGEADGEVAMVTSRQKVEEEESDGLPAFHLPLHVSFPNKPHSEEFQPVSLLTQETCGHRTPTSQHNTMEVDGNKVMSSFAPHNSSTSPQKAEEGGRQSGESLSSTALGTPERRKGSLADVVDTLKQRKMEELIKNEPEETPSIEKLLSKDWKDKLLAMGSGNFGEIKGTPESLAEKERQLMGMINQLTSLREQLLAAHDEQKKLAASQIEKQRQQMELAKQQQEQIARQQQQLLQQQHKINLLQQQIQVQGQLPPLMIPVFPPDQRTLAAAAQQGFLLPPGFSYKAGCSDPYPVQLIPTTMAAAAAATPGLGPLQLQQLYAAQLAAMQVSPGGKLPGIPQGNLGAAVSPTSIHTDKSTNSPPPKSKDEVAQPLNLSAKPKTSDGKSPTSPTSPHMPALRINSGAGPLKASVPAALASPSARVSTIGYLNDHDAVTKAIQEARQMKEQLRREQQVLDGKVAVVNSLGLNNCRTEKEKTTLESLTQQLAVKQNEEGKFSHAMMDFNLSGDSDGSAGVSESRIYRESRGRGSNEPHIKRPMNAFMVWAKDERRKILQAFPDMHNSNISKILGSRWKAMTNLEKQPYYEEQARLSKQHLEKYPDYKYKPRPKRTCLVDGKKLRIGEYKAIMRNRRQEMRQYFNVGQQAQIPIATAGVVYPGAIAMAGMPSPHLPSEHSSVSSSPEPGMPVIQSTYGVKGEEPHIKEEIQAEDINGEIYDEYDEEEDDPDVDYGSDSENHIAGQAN
UniProt Q14849, sequence (Q14849 whole entry, looked up): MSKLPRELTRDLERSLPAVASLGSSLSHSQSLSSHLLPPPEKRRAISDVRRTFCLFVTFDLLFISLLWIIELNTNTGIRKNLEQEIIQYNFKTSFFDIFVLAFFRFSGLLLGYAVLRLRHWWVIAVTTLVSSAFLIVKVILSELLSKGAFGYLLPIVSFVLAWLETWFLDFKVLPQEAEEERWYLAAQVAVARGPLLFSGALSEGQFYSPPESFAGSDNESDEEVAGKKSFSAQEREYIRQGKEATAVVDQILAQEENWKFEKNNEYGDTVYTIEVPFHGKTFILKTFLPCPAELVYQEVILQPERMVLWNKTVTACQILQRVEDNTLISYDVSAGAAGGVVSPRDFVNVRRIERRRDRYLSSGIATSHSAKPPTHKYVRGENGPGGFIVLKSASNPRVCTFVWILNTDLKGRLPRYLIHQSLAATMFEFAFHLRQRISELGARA
UniProt Q9Y6J9, sequence (Q9Y6J9 whole entry, looked up): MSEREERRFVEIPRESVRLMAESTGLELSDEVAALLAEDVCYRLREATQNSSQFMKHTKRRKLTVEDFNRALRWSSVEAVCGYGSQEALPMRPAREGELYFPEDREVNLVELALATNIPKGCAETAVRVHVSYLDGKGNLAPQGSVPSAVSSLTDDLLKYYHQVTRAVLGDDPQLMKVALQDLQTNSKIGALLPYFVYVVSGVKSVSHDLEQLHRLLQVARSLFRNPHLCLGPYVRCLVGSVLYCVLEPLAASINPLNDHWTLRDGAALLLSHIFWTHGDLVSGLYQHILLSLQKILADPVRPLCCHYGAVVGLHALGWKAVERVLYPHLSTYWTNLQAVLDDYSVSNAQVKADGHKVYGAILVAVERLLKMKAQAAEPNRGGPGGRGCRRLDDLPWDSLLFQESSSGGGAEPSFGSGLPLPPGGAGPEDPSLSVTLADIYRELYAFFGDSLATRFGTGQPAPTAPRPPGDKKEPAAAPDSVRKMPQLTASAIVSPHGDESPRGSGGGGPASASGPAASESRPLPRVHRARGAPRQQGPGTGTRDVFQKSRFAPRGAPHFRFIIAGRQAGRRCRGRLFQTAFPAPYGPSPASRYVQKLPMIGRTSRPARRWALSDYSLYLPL
UniProt Q96EX1, sequence (Q96EX1 whole entry, looked up): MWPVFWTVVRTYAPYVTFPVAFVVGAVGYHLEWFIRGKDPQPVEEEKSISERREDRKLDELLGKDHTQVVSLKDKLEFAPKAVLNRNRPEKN

In the case of SMG6 (UniProt Q86US8), the log2 fold change is -0.038 with erlotinib; 0.026 in [1]; 0.012 in [2]; 0.009 in assay [3]; 0.021 in assay [4]; 0 in [5]. The log2 fold change in assay [6] is -0.092; in assay [7], -0.04; in assay [8], -0.005; with IRAK-1-4 Inhibitor I, 0.026.

With SLC30A9 (UniProt Q6PML9), the log2 fold change with erlotinib is -0.023; in [1], 0.039; in assay [2], -0.17; in assay [3], -0.079; in [4], 0.017; in [5], -0.012. Further, the log2 fold change was -0.023 in assay [6], -0.056 in assay [7], 0.1 in assay [8] and -0.005 in the assay with IRAK-1-4 Inhibitor I.

Turning to SMC4 (UniProt Q9NTJ3), the log2 fold change in the assay with erlotinib was -0.006; in assay [1], -0.018; in [2], -0.007; in [3], 0; in assay [4] it was -0.026; in assay [5], 0. Further, the log2 fold change in assay [6] was -0.046; in assay [7], -0.015; in [8] it was -0.014; with IRAK-1-4 Inhibitor I it was -0.009.

Take SLC20A1 (UniProt Q8WUM9): the log2 fold change in the assay with erlotinib is 0.032; in assay [1], 0.059; in [2], 0.089; in assay [3], -0.097; in [4], 0.005; in assay [5] it was 0.02. The log2 fold change in assay [6] was 0.085; in assay [7] it was 0.069; in assay [8], 0.214; with IRAK-1-4 Inhibitor I, 0.05.

On to STARD3 isoform 3 (UniProt Q14849), for which the log2 fold change is -0.014 in the assay with erlotinib; 0.104 in assay [1]; -0.022 in assay [2]; -0.085 in assay [3]; -0.078 in [4]; -0.003 in [5]. For the same target, the log2 fold change in assay [6] was 0.107; in [7] it was -0.085; in [8] it was 0.133; with IRAK-1-4 Inhibitor I it was 0.047.

Consider SFR1 isoform 2 (UniProt Q86XK3), for which the log2 fold change was -0.009 with erlotinib; -0.019 in [1]; 0.067 in assay [2]; 0.015 in assay [3]; -0.051 in [4]; 0.018 in [5]. Further, the log2 fold change is 0.025 in [6], 0.04 in assay [7], 0.01 in assay [8] and 0.001 in the assay with IRAK-1-4 Inhibitor I.

For SLC7A5 (UniProt Q01650), the log2 fold change in the assay with erlotinib is 0.001; in [1], -0.009; in assay [2], -0.029; in assay [3] it was -0.015; in assay [4], 0.02; in assay [5] it was 0.007. Also, the log2 fold change is -0.008 in [6], 0.019 in [7], -0.006 in assay [8] and 0.021 with IRAK-1-4 Inhibitor I.

In the case of STOML2 (UniProt Q9UJZ1), the log2 fold change in the assay with erlotinib is -0.021; in assay [1], 0.018; in assay [2], 0.04; in assay [3], -0.049; in assay [4], 0.037; in assay [5], 0.012. Moreover, the log2 fold change is -0.063 in assay [6], 0.023 in assay [7], 0.027 in assay [8] and 0.036 with IRAK-1-4 Inhibitor I.

As to TAF6L (UniProt Q9Y6J9), the log2 fold change is -0.013 in the assay with erlotinib; 0.174 in assay [1]; -0.077 in assay [2]; 0.005 in assay [3]; 0.025 in [4]; 0.055 in assay [5]. For the same target, the log2 fold change in [6] is 0.055; in assay [7], 0.022; in [8], -0.104; with IRAK-1-4 Inhibitor I it was 0.051.

Consider TARDBP (UniProt Q13148), for which the log2 fold change in the assay with erlotinib is -0.017; in [1], -0.092; in assay [2] it was 0.018; in [3], 0.004; in assay [4], 0.09; in assay [5], -0.133. For the same target, the log2 fold change in assay [6] was -0.036; in assay [7] it was -0.065; in [8] it was 0.032; with IRAK-1-4 Inhibitor I, 0.048.

As to SMIM12 (UniProt Q96EX1), the log2 fold change with erlotinib was 0.048; in assay [1], -0.105; in [2] it was -0.024; in [3] it was -0.042; in assay [4] it was -0.026; in [5] it was 0.024. The log2 fold change is -0.009 in assay [6], 0.075 in assay [7], 0.008 in assay [8] and -0.009 in the assay with IRAK-1-4 Inhibitor I.

Take SOX5 (UniProt P35711): the log2 fold change is -0.169 with erlotinib; 0.08 in assay [1]; 0.025 in assay [2]; 0.38 (active) in [3]; 0.131 in assay [4]; 0.059 in assay [5]. In addition, the log2 fold change in assay [6] was -0.239; in assay [7] it was 0.028; in assay [8], 0.154; with IRAK-1-4 Inhibitor I, 0.044.

SYNRG (UniProt Q9UMZ2): the log2 fold change in the assay with erlotinib was 0.029; in assay [1] it was -0.037; in assay [2] it was 0.078; in [3], 0.015; in assay [4], -0.012; in assay [5], -0.019. The log2 fold change is -0.01 in [6], -0.004 in assay [7], 0.021 in assay [8] and 0.016 with IRAK-1-4 Inhibitor I.

Regarding SYPL1 (UniProt Q16563), the log2 fold change in the assay with erlotinib was 0.026; in assay [1], -0.017; in assay [2], -0.014; in assay [3], 0.016; in assay [4], 0.04; in [5], 0.025. Also, the log2 fold change in assay [6] is 0.002; in [7], 0.014; in assay [8], 0.002; with IRAK-1-4 Inhibitor I, 0.032.

In the case of SPATS2 (UniProt Q86XZ4), the log2 fold change with erlotinib is -0.012; in assay [1], -0.127; in assay [2], -0.042; in [3], 0.028; in assay [4], -0.007; in assay [5] it was 0.017. Moreover, the log2 fold change in assay [6] was -0.081; in assay [7], 0.063; in [8], 0.043; with IRAK-1-4 Inhibitor I it was -0.066.
